The entries come from a sample that favours hits as a whole.
Giardia FBPA inh = blocks Giardia fructose-bisphosphate aldolase activity; A8B2U2; purified Giardia FBPA; Potency, µM (series often up to 59.6 µM), for inactives: at the top dose activity, negative = inhibition, actives largely listed as inhibitors; 290,000 tested, 0.71% active; also: potency is read from the fitted curve at half-maximal effect; % is scaled to controls: 0 for no effect and ±100 for the full control effect; nearly all actives have a fitted effect of over 55% in size
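Giardia FBPA (40 nM reagent) was preincubated 10 min at RT with compound (up to 57.5 uM final), then substrate plus GAPDH/TPI/NAD/arsenate coupling system with diaphorase/resazurin was added; resorufin fluorescence (525/598 nm) was read after 20 min.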
Tb PYK inh = blocks Trypanosoma brucei pyruvate kinase | AID 624173 | Q57TT1 | Potency, µM (highest dose often 76.8 µM), without a hit: at the top dose activity, negative = inhibition, actives largely listed as inhibitors | 410,000 tested, 0.12% active | TbPYK enzyme, Kinase-Glo Plus ATP luminescence, 45 min; also: potency is read from the fitted curve at half-maximal effect; % is scaled to controls: 0 for no effect and ±100 for the full control effect; nearly all actives have a fitted effect of over 50% in size
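Assay buffer: 50 mM TEA pH 7.2, 100 mM KCl, 10 mM MgCl2, 0.05% BSA, 0.01% Tween-20. Pyruvate kinase from T. brucei plus substrate met compound, then ADP (130 uM final). Luminescence was read post 45 min RT.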
Cycloheximide cs = counter-screen for Shiga toxin inhibitors: cycloheximide protein synthesis inhibition. cell reporter, cycloheximide protein synthesis inhibition counterscreen. 300,000 tested, 12% active. max response, %; in the data active = max response mostly above about 13%, no sharp cut-off; inactive = mostly below about 14%; also: read at 38.3 µM for the half of the compounds with a filed dose; 0% is about no effect
Shiga toxin inh = blocks Shiga toxin action in Vero cells; Vero cells, Shiga toxin protein synthesis inhibition reporter; inhibition, % at 38.7 µM; 290,000 tested, 9.2% active; AID 2315; in the data active = inhibition mostly above about 28%, no sharp cut-off; inactive = mostly below about 43%; also: 0% is about no effect
RE007 growth inh = less growth of the S. pombe RE007 Vpr strain; S. pombe RE007 Vpr strain, BacTiter-Glo ATP luminescence, 24 h; 360,000 tested, 0.21% active; Potency, µM (highest dose often 92.2 µM), for inactives: top-dose activity change, negative = less growth, actives largely listed as inhibitors; active = well fitted falling curve with a large enough effect; inconclusive = small, poorly fitted or top-dose-only effect; inactive = no such curve, though single readings can be large or run the other way; also: potency is read from the fitted curve at half-maximal effect; % is scaled to controls: 0 for no effect and ±100 for the full control effect; nearly all actives have a fitted effect of over 50% in size
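Fission yeast RE007 carrying one integrated HIV-1 vpr copy, seeded at OD 0.01 in PMG+AL medium with 23 nL pinned compound. Grown 24 h at 30 degrees; viability read by BacTiter-Glo luminescence after 5 min.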
LmPK inh = inhibitors of Leishmania mexicana pyruvate kinase. Q27686. purified LmPK, Kinase-Glo ATP luminescence, 1 h. Potency, µM (titrated, usually from 57.5 µM), for the others: at the top dose activity change, negative = inhibition, usual class: inhibitors. 290,000 tested, 0.37% active; also: potency is read from the fitted curve at half-maximal effect; % is scaled to controls: 0 for no effect and ±100 for the full control effect
Target sequence (Q27686 whole entry, looked up): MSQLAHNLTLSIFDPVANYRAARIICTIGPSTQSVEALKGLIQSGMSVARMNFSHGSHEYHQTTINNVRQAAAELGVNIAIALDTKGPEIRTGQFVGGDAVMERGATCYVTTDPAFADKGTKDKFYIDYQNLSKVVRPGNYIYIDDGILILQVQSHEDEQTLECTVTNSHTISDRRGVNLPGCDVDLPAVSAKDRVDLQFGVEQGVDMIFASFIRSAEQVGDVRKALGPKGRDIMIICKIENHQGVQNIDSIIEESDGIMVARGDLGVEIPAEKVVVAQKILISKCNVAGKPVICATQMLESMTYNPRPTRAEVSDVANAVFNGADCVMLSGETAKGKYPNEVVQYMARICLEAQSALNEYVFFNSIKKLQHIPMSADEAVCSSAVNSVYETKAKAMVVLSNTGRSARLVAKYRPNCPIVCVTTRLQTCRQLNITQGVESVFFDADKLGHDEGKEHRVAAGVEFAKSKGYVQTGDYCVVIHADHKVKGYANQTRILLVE
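Kinase-Glo luminescence read after 1 h RT reaction of 0.1 nM LmPK with 0.5 mM PEP and 0.1 mM ADP. Activity scaled between uninhibited and enzyme-free controls.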
* marks the source's active call; other numbers are inactive results; ? = inconclusive; nt = no result given; [ ] = remark or other dose. Unless noted, calls follow the shape of the dose curve; as a rule, active = well fitted curve in the direction sought with a large enough effect; inconclusive = small, poorly fitted or top-dose-only effect, or another doubt; inactive = no such curve, though single readings can be large; an effect the other way counts as inactive or inconclusive.

SMILES	Giardia FBPA inh	Tb PYK inh	Cycloheximide cs	Shiga toxin inh	RE007 growth inh	LmPK inh
c1c2c(cc3sc(N4CCOCC4)nc13)OCO2	-4.8%[12.9 µM]	?	42.6*	56.5*	?	15.8µM*
Cc1cccc(-c2nc(NCCCN(C)C)c3ccccc3n2)c1	?	0.0%	14.0*	50.8	?	3.0%
O=C(Nc1ccccc1)Nc1nnc(-c2cccs2)s1	0.6%	2.0%	29.0*	24.7	6.6%	2.3%
O=C(O)c1nc(-c2ccccc2)c(C(=O)NC2CC2)[nH]1	nt	-4.5%	nt	nt	-0.9%	nt
CC(NC(=O)c1ccccc1Cl)NC(=O)c1ccccc1Cl	6.9%	-3.4%	-0.8	-10.6	2.5%	-4.8%
Cc1nc(C)c(-c2ccc(SCC(=O)Nc3ccc(C)c(Cl)c3)nn2)s1	nt	-1.6%	11.1	-3.9	-6.7%	-0.7%
CS(=O)(=O)c1ccc2sc(NC(=O)c3cc4ccccc4o3)nc2c1	-0.6%	7.5%	-1.8	2.5	-16.2%	1.3%
O=C(/C=C/c1cccc(O)c1)c1cccnc1	-4.3%	-3.7%	11.2	18.5	-9.5%	-5.6%
COc1ccc(/C=C/C(=O)NC(C)(C)C)cc1S(=O)(=O)N1CCOCC1	7.6%	4.6%	0.2	-10.1	-9.7%	2.4%
O=C(CC1NCCc2ccccc21)Nc1ccccc1 (stereo unspecified)	0.5%	-1.8%	23.9*	35.1*	-1.0%	-5.1%
Cc1cc(Br)c(NC(=O)CN2CCCC2)c(Br)c1	-15.0%	-6.7%	16.5*	63.7*	-12.3%	1.4%
Fc1ccc2nc(Nc3nc4cc5c(cc4s3)OCCO5)sc2c1	-0.6%	-6.3%	62.1*	25.2*	-17.4%	-6.0%
C/C(=N\NC(=O)COc1ccc(C(C)(C)C)cc1)c1ccc(-n2ccnc2)cc1	1.6%	-12.2%	31.3*	31.4	-3.6%	2.7%
O=C(COC(=O)Cn1cnc2ccccc21)Nc1cc2c(cc1Cl)C(=O)c1ccccc1C2=O	-20.4%	-5.4%	36.7*	50.0*	3.5%	-13.3%
Fc1ccc(Cn2ccc(-c3cnc(-c4ccccc4)s3)n2)cc1	-3.0%	-2.1%	39.3*	67.2	-16.6%	-7.6%
O=C(c1ccccc1)c1ccc2ccccc2n1	-1.7%	-4.3%	38.9*	73.6	-22.6%	-0.9%
CCc1cccc(NC(=O)CN(c2ccc(C)cc2)S(=O)(=O)c2cccs2)c1	nt	-2.4%	nt	nt	nt	nt
C[C@@H](O)CCC[C@H](O)/C=C/[C@H]1[C@H](O)CC(=O)[C@@H]1C/C=C\CCCC(=O)O	-2.1%	nt	nt	nt	nt	nt
COc1ccc(C)cc1NC(=O)Nc1cccc(C)c1	-13.2%	6.8%	0.9	5.2	-12.4%	0.9%
CCOc1ccc(N)c(SSc2cc(OCC)ccc2N)c1	?	?	44.9*	88.0*	nt	17.8%
Cn1cccc1C(=O)N1CCC2(CCN(Cc3ccncc3)CC2)CC1	2.1%	0.0%	nt	nt	nt	nt
COc1ccccc1C(=O)NCCNc1ccc([N+](=O)[O-])cc1Cl	0.8%	0.6%	-2.9	-0.6	5.8%	0.3%
COc1ccc(NC(=O)c2nc(SCc3ccccc3F)ncc2Cl)cc1	nt	-3.3%	nt	nt	nt	nt
CCOc1ccccc1CN1C(=O)c2ccccc2C1C(=O)NC(C)CC (stereo unspecified)	2.6%	0.7%	-2.1	-14.1	-8.8%	1.1%
CC(C)n1nnnc1SCC(=O)NCCc1ccccc1	2.1%	-1.3%	15.9*	30.3	9.1%	-2.9%
SMILES	Giardia FBPA inh	Tb PYK inh	Cycloheximide cs	Shiga toxin inh	RE007 growth inh	LmPK inh
COCc1ccc(C(=O)NC2CCCc3c2cnn3-c2ccc(C)c(C)c2)o1 (stereo unspecified)	-10.5%	4.1%	25.8*	92.5	-6.6%	9.6%
COc1ccc(/C=C(\C#N)C(=O)NCC2CCCO2)cc1OC (stereo unspecified)	1.9%	-5.6%	6.2	-5.6	-14.5%	-2.8%
Clc1ccccc1CSc1nc2ccncc2[nH]1	-11.4%	-11.1%	21.0*	66.5	-26.4%	-14.8%
N#Cc1c(NC(=O)c2ccccc2)sc2c1CCC2	-3.2%	-1.7%	45.7*	196.3*	-5.6%	7.8%
CC(=O)c1ccc(NC(=O)C(C)Sc2nnnn2C)cc1 (stereo unspecified)	4.8%	-4.8%	7.8	-6.6	5.5%	2.3%
O=C(O)c1ccc(S(=O)(=O)c2ccc3c(c2)C(=O)N(NC(=O)c2cccnc2)C3=O)cc1	?	-6.7%	23.6*	17.2	7.2%	1.7%
COCCN(Cc1ccccc1)C(=O)C1CCN(C(=O)Nc2ccccc2)CC1	nt	-0.3%	nt	nt	5.7%	nt
CCc1ccc(Cn2c(CNS(=O)(=O)c3ccc(F)c(Cl)c3)nc3cccnc32)cc1	nt	6.2%	nt	nt	nt	nt
CC(C)/C(=N/Nc1ccccc1[N+](=O)[O-])c1ccccc1	4.3%	2.2%	26.5*	48.4*	9.5%	-3.7%
CCc1ccc(Nc2ncc3c(n2)CC(C)(C)CC3=O)cc1	12.0%	-1.6%	56.7*	75.3*	1.9%	1.5%
O=C(Cc1ccc(Cl)cc1)Nc1ccc(N2CCCC2)cc1	-2.7%	-6.0%	4.9	6.4	-4.3%	7.7%
O=C(O)c1cc(-c2cccc3ccccc23)nc2ccccc12	-6.9%	0.2%	-2.2	-12.0	6.3%	-0.9%
O=C(Nc1ccccc1F)c1ccc(-c2cccc([N+](=O)[O-])c2)o1	nt	5.6%	22.1*	63.4*	17.3%	-5.5%
Cc1cccc(-c2noc(CNC(=O)c3ccco3)n2)c1	-5.2%	-11.6%	2.0	29.4	9.6%	0.5%
CC(C)CCNC(=O)c1cc2c(=O)n3ccccc3nc2s1	-1.3%	-5.0%	20.1*	41.3*	0.8%	-7.1%
O=C(CCSc1ccccc1)N1CCN(c2ccccc2)CC1	6.3%	3.9%	39.3*	90.0*	-16.0%	3.4%
Cc1ccc(/C=N/NC(=O)c2cccs2)o1	-2.1%	-5.9%	40.5*	161.7*	-7.3%	-9.6%
CCC1OC(=O)CC(O)C(C)[C@@H](O[C@@H]2OC(C)[C@H](O[C@@H]3C[C@@](C)(O)C(O)C(C)O3)C(N(C)C)C2O)[C@H](CC=O)CC(C)C(=O)/C=C/C(C)=C/[C@@H]1COC1OC(C)C(O)C(OC)[C@@H]1OC (stereo partly specified)	6.2%	0.0%	nt	nt	nt	nt
C=C[C@@H]1c2ccccc2N(S(=O)(=O)c2ccc(C)cc2)[C@H](c2ccc(C(=O)OC)cc2)C1(C#N)C#N	nt	-18.0%	nt	nt	0.8%	nt
COc1ccc(NC(=O)Cn2cnc3c(nc4n3CCCCC4)c2=O)c(OC)c1	nt	-6.6%	nt	nt	nt	nt
CN1CCN(C(=O)C2CC(c3c(F)cccc3Cl)=NO2)CC1 (stereo unspecified)	6.7%	-8.7%	10.2*	15.3	-4.6%	2.2%
COc1cccc(-c2nn3c(-c4ccccn4)nnc3s2)c1	14.7%	-11.3%	15.2*	42.1	-13.7%	2.4%

From PubChem
